Our source for the outcome and max activity values is PubChem BioAssay.

Results with a measured potency or affinity are listed apart. Results filed as inconclusive are left out. Unmarked numbers belong to inactive results. Activity calls are given as the source filed them. No rule for the calls is given here.

The nature of the first assay: IGROV1 cell killing – plate reader, dry powder samples, PAX8 inhibitor project, dose response (AID 743043).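 Also: more negative means fewer viable cells or more cytotoxicity.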 Conditions: IGROV1 ovarian cancer cell cytotoxicity; series mostly up to 35 µM.
Take `C[C@@H]1CN([C@@H](C)CO)C(=O)Cc2cc(NS(=O)(=O)c3ccc(Cl)cc3)ccc2O[C@H]1CN(C)Cc1ccc(C(F)(F)F)cc1`: the call was inactive.

`Cc1ccc(S(=O)(=O)Nc2ccc3c(c2)C(=O)N([C@@H](C)CO)C[C@@H](C)[C@@H](CN(C)C)OCCCC[C@H](C)O3)cc1`: the molecule was classed as inactive.

As to `C[C@@H]1CN([C@@H](C)CO)S(=O)(=O)c2ccc(C#Cc3ccncc3)cc2O[C@@H]1CN(C)C(=O)C1CCCCC1`, the result was inactive.

Regarding `CNC[C@H]1Oc2ccc(NC(=O)NC(C)C)cc2CC(=O)N([C@@H](C)CO)C[C@@H]1C`, the result was inactive.

With `CNC[C@@H]1Oc2ccc(NC(=O)NC(C)C)cc2CC(=O)N([C@@H](C)CO)C[C@@H]1C`, the molecule was called inactive.

A short description of the next assay: OVCAR-3 cell viability loss – plate reader, dry powder samples, PAX8 inhibitor project, dose response (AID 743044). Conditions: NIH:OVCAR-3 ovarian cancer cell viability; max activity: at 35 µM, active compounds read low unless noted; series mostly up to 50 µM.
With `C[C@@H]1CN([C@@H](C)CO)C(=O)Cc2cc(NS(=O)(=O)c3ccc(Cl)cc3)ccc2O[C@H]1CN(C)Cc1ccc(C(F)(F)F)cc1`, the max activity is 14.3% [at 0.26 µM, active compounds read low].

Take `Cc1ccc(S(=O)(=O)Nc2ccc3c(c2)C(=O)N([C@@H](C)CO)C[C@@H](C)[C@@H](CN(C)C)OCCCC[C@H](C)O3)cc1`: the max activity is 20.9% [at 0.26 µM, active compounds read low].

In the case of `C[C@@H]1CN([C@@H](C)CO)S(=O)(=O)c2ccc(C#Cc3ccncc3)cc2O[C@@H]1CN(C)C(=O)C1CCCCC1`, the max activity was -17.5% [at 1 µM, active compounds read low].

Regarding `CNC[C@H]1Oc2ccc(NC(=O)NC(C)C)cc2CC(=O)N([C@@H](C)CO)C[C@@H]1C`, the max activity is 12.2% [at 2.1 µM, active compounds read low].

Turning to `CNC[C@@H]1Oc2ccc(NC(=O)NC(C)C)cc2CC(=O)N([C@@H](C)CO)C[C@@H]1C`, the max activity was 22.5% [at 0.5 µM, active compounds read low].

Another assay is described as follows: toxicity toward immortalized ovarian surface epithelium – cell-based, plate reader, dry powder samples, cytotoxicity control for PAX8 inhibitor project, dose response (AID 743045).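 Also: 0% = neutral control median and -100% = positive control median; more negative values mean more cell killing.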 Conditions: IOSE-T80 ovarian epithelial cells; series mostly up to 35 µM.
`C[C@@H]1CN([C@@H](C)CO)C(=O)Cc2cc(NS(=O)(=O)c3ccc(Cl)cc3)ccc2O[C@H]1CN(C)Cc1ccc(C(F)(F)F)cc1`: the result was inactive.

Consider `Cc1ccc(S(=O)(=O)Nc2ccc3c(c2)C(=O)N([C@@H](C)CO)C[C@@H](C)[C@@H](CN(C)C)OCCCC[C@H](C)O3)cc1`, for which the call was inactive.

On to `C[C@@H]1CN([C@@H](C)CO)S(=O)(=O)c2ccc(C#Cc3ccncc3)cc2O[C@@H]1CN(C)C(=O)C1CCCCC1`, for which the molecule was called inactive.

As for `CNC[C@H]1Oc2ccc(NC(=O)NC(C)C)cc2CC(=O)N([C@@H](C)CO)C[C@@H]1C`, the molecule was called inactive.

With `CNC[C@@H]1Oc2ccc(NC(=O)NC(C)C)cc2CC(=O)N([C@@H](C)CO)C[C@@H]1C`, the result was inactive.
